Data: PubChem BioAssay
Active and inactive are the calls of the source. Unless noted, the rule behind the calls is not given here.

Assays:
[1] = system: Wnt5a (protein binding on small-molecule microarray); experiment: Wnt5a binders on small-molecule microarray, primary screen, biophysical, 635/667 nm fluorescence (AID 1142); conditions: 635 nm fluorescence, higher = more signal;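 note: fluorescence read at 667 nm with signal to noise per printed feature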
[2] = cell viability in Huh7 cells, primary screen, cytotoxicity control for HCV replication inhibitor project, CellTiter-Glo luminescence, basal, 48 h (AID 1143); conditions: Huh7 HCV replicon, higher = more signal, called active from +8 up or from −8 down;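 note: Huh7 hepatoma cells carrying a hepatitis C replication reporter with no stimulus; test concentration not given here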
[3] = P. aeruginosa biofilm formation inhibitors, primary screen, PAO1 strain, BacTiter-Glo luminescence, LB-PBS (AID 1144); conditions: 12 h, higher = more signal
[4] = CREB reporter modulators without forskolin, primary screen, cell-based, PC12, CRE-LacZ reporter, unstimulated (AID 1145); conditions: no forskolin, luminescence, 4.5 h, higher = more signal, called active from +8 up or from −8 down
[5] = CREB reporter modulators under forskolin, primary screen, cell-based, PC12, CRE-LacZ reporter, forskolin-stimulated (AID 1146); conditions: luminescence, 4.5 h, higher = more signal, called active from +8 up or from −8 down;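 note: PC12 cells with 6xCRE LacZ reporter stimulated by forskolin 10 µM; beta-galactosidase reporter signal reflecting CREB driven transcription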
[6] = target: Streptavidin (Streptomyces avidinii) (UniProt P22629); experiment: streptavidin binders on small-molecule microarray, primary screen, artefact control for SMM compound annotation, biophysical, 635/667 nm fluorescence (AID 1147); conditions: streptavidin binding, higher = more signal;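 note: signal reflects streptavidin binding to arrayed compounds as a control protein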
Sequence of Streptavidin (Streptomyces avidinii) (P22629 whole entry, looked up): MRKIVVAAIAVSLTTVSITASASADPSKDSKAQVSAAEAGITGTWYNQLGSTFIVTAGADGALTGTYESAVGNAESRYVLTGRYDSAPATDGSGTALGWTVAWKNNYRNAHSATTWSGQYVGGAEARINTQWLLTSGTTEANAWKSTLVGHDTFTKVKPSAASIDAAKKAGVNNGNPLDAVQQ

[7] = small-molecule binders of probe aInhba, primary screen, biochemical, small-molecule microarray, 635/667 nm fluorescence (AID 1148); conditions: higher = more signal;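 note: score merges 667nm spot fluorescence with signal-to-noise for antibody binding to printed compounds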
Torsin-1A (Homo sapiens) [8] = target: Torsin-1A (Homo sapiens) (UniProt O14656); experiment: torsin A binders from cell lysate, primary screen, small-molecule microarray, wild-type, 635/667 nm (AID 1149); conditions: COS7 hTOR1A-WT lysate, 635 nm fluorescence, higher = more signal
Sequence of Torsin-1A (Homo sapiens) (O14656 whole entry, looked up): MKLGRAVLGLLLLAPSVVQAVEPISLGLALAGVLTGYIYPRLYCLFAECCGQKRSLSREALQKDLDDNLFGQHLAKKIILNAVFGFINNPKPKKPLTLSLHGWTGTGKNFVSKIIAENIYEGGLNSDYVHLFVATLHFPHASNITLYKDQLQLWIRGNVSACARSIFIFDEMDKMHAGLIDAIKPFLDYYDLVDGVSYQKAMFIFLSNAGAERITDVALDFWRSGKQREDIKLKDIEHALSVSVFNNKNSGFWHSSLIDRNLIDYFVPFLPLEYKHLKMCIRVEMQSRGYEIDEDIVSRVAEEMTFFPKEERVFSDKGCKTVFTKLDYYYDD

Torsin-1A (Homo sapiens) [9] = target: Torsin-1A (Homo sapiens) (UniProt O14656); experiment: small-molecule binders of mutant TOR1A in lysate, primary screen, cell lysate, small-molecule microarray, COS7 lysate, 635/667 nm fluorescence (AID 1150); conditions: COS7 hTOR1A mutant lysate, 635 nm fluorescence, higher = more signal;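 note: score pools 667 nm emission and signal to noise measuring lysate protein binding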
[10] = system: Sonic hedgehog protein (Shh); experiment: small-molecule binders of Shh protein, primary screen, biochemical, small-molecule microarray, 635/667 nm fluorescence (AID 1151); conditions: small-molecule microarray binding, 635 nm fluorescence; higher = more signal;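 note: Shh protein binding to compounds spotted on small-molecule microarray slides; score combines spot fluorescence intensity with signal-to-noise across triplicate slides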
[11] = E. coli DRC41 culture turbidity changes, primary screen, E. coli filamentation inducer project, strain DRC41, OD650, 48 h (AID 1152);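 note: E. coli MC1000 strain DRC41 lacking acrAB efflux pump and sulA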; conditions: E. coli DRC41 (acrAB sulA), higher = more signal, called active from +8 up or from −8 down
[12] = small-molecule binders of probe aLefty1, primary screen, biochemical, small-molecule microarray, 635/667 nm fluorescence (AID 1153); conditions: higher = more signal;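 note: score merges spot fluorescence with signal-to-noise ratio from the scanned slide images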
[13] = PSAC antagonists in infected red cells, primary screen, cell-based, P. falciparum Indochina, OD700, 1 h (AID 1154); conditions: P. falciparum Indochina infected RBC osmotic lysis, higher = more signal, called active from +8 up or from −8 down
[14] = PSAC antagonists in infected red cells, primary screen, cell-based, P. falciparum Indochina, OD700, 2 h (AID 1155);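 note: lysis reports solute entry through the parasite surface anion channel PSAC; channel blockers reduce lysis of infected cells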; conditions: P. falciparum Indochina infected erythrocytes, osmotic lysis OD700; higher = more signal, called active from +8 up or from −8 down
[15] = osmotic lysis modulators in infected erythrocytes, primary screen, PSAC antagonist project, cell-based, P. falciparum Indochina, OD700, 3 h (AID 1156); conditions: higher = more signal, called active from +8 up or from −8 down
[16] = PSAC antagonists in infected red cells, primary screen, cell-based, P. falciparum Indochina, OD700, 18 h (AID 1157); conditions: P. falciparum Indochina infected erythrocytes, osmotic lysis OD700, 18 h; higher = more signal, called active from +8 up or from −8 down
[17] = modulators of S6 phosphorylation in cells, primary screen, cell-based, A549, cytoblot, luminescence, serum-stimulated (AID 1158); conditions: A549 phospho-S6 cytoblot, 5 h, higher = more signal;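 note: serum-stimulated A549 lung adenocarcinoma cells; signal is phosphorylated S6 detected by cytoblot immunostaining with HRP secondary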
[18] = target: NADPH oxidase 2 (Homo sapiens) (UniProt P04839); experiment: NOX2-dependent H2O2 signal modulators, primary screen, NOX inhibitor project, cell-based, HEK293-NOX2, PMA-stimulated, Amplex Red fluorescence (AID 1159); conditions: 45 min, higher = more signal, called active from +8 up or from −8 down; note: test concentration not given here
Sequence of NADPH oxidase 2 (Homo sapiens) (P04839 whole entry, looked up): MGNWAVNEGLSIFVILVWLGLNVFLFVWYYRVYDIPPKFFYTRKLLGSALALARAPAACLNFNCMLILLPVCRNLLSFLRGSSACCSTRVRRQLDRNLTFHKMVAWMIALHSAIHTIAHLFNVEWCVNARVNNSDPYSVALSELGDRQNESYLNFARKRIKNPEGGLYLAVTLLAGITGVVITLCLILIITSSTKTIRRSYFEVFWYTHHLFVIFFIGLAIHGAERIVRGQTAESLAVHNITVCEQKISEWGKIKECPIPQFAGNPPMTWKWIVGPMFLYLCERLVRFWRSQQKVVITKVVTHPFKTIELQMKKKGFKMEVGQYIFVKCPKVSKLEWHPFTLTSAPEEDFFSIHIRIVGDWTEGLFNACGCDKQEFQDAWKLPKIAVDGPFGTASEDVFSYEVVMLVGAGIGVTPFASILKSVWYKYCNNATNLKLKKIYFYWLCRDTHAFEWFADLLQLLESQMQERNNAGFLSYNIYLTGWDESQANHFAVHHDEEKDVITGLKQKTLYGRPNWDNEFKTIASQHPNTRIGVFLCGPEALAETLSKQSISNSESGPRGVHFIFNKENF

[19] = target: NADPH oxidase 4 (Homo sapiens) (UniProt Q9NPH5); experiment: NOX4-dependent H2O2 signal modulators, primary screen, NOX inhibitor project, cell-based, HEK293-NOX4, tetracycline-induced, Amplex Red fluorescence (AID 1160); conditions: 45 min, higher = more signal, called active from +8 up or from −8 down
Sequence of NADPH oxidase 4 (Homo sapiens) (Q9NPH5 whole entry, looked up): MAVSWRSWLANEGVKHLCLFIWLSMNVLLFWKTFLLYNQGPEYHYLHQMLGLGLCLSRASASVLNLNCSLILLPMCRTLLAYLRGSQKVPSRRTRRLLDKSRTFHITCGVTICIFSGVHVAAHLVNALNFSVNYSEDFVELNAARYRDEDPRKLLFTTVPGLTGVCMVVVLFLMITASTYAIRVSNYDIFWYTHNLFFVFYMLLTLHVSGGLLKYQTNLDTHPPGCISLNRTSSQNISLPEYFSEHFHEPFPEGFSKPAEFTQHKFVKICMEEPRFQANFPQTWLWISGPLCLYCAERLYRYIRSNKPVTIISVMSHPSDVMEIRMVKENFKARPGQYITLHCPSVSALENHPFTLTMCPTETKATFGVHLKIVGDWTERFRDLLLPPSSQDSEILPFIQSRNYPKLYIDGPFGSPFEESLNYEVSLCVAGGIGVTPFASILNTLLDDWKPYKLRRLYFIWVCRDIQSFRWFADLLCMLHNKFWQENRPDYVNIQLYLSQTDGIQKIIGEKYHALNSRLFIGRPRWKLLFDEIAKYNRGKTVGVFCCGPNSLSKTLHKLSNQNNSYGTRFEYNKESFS

[20] = target: NADPH oxidase 5 (Homo sapiens) (UniProt Q96PH1); experiment: NOX5-dependent H2O2 signal modulators, primary screen, NOX inhibitor project, cell-based, HEK293-NOX5, Amplex Red fluorescence (AID 1161); conditions: HEK293-NOX5, ionomycin, 45 min, higher = more signal
Sequence of NADPH oxidase 5 (Homo sapiens) (Q96PH1 whole entry, looked up): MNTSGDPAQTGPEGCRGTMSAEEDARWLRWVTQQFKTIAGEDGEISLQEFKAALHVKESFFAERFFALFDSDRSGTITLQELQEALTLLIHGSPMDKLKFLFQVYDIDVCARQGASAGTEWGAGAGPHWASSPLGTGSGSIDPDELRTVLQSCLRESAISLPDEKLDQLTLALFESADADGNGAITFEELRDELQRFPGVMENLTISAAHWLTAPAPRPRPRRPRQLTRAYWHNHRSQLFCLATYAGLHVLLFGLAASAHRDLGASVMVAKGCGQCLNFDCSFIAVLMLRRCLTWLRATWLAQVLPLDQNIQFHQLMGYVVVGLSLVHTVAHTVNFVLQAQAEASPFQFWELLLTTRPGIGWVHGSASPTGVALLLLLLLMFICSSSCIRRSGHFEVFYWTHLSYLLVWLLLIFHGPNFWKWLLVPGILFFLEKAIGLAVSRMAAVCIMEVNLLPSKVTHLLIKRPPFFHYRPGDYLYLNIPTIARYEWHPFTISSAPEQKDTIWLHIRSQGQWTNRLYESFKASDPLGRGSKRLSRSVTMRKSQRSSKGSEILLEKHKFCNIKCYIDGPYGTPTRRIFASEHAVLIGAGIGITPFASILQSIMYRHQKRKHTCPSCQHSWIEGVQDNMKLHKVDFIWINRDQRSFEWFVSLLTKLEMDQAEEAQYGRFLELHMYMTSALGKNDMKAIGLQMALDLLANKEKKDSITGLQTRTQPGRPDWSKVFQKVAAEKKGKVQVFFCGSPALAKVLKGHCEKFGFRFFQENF

Row | SMILES | composite z-score [1] | z-score [2] | z-score [3] | z-score [4] | z-score [5] | composite z-score [6] | composite z-score [7] | composite z-score (Torsin-1A (Homo sapiens) [8]) | composite z-score (Torsin-1A (Homo sapiens) [9]) | composite z-score [10] | z-score [11] | composite z-score [12] | z-score [13] | z-score [14] | z-score [15] | z-score [16] | z-score [17] | z-score [18] | z-score [19] | z-score [20]
1 | COCCOC(=O)N1C(=O)[C@@]2(c3cc(C#CCCO)ccc31)[C@H](C(N)=O)[C@H]1C(=O)O[C@H](c3ccccc3)[C@H](c3ccccc3)N1[C@@H]2c1ccc(OCCO)cc1 | 0.622 | -0.869 (inactive) | -0.402 (inactive) | -0.141 (inactive) | -0.087 (inactive) | 0.438 | 0.0391 | 1.47 | 0.684 | 1.36 | -0.138 (inactive) | 0.157 | 23.4 (active) | 5.49 (inactive) | 1.88 (inactive) | 1.3 (inactive) | 0.388 | 1.78 (inactive) | 1.1 (inactive) | 0.785
2 | [N-]=[N+]=NCc1ccccc1C[C@@]1(C(=O)N2CCCCC2)N=C(c2ccc(OCCCO)cc2)O[C@@H]1c1ccccc1CN=[N+]=[N-] | 0.599 | -4.29 (inactive) | 0.87 (inactive) | -0.114 (inactive) | 0.872 (inactive) | 0.721 | 0.153 | 0.362 | -0.0699 | -0.306 | 0.464 (inactive) | 0.254 | 27.5 (active) | 19.6 (active) | 3.4 (inactive) | 2.31 (inactive) | -0.276 | -1.29 (inactive) | -0.467 (inactive) | -0.859
3 | [N-]=[N+]=NCc1ccccc1[C@@H]1OC(c2ccc(OCCCO)cc2)=N[C@]1(Cc1ccccc1N=[N+]=[N-])C(=O)NCCN1CCOCC1 | 0.959 | -3.14 (inactive) | 1.07 (inactive) | 0.895 (inactive) | -1.78 (inactive) | 0.974 | 0.102 | 1.06 | 1.01 | 0.387 | -0.04 (inactive) | 0.254 | 16.5 (active) | 2.41 (inactive) | 1.46 (inactive) | 1.45 (inactive) | -0.417 | -2.49 (inactive) | -0.406 (inactive) | -1
4 | COCCCNC(=O)[C@@]1(Sc2ccc(C)cc2)CC(=O)N(Cc2ccccc2Cl)[C@@H]1c1ccc(CO)cc1I | -0.509 | -1.35 (inactive) | 0.241 (inactive) | -0.168 (inactive) | 1.68 (inactive) | -0.768 | -0.128 | -1.03 | -0.213 | -0.519 | -0.192 (inactive) | 0.0004 | 3.44 (inactive) | 0.325 (inactive) | -0.575 (inactive) | 0.181 (inactive) | -0.487 | 1.52 (inactive) | -1.12 (inactive) | 2.08
5 | CS(=O)(=O)CCOC(=O)C1=CC(CCCO)=CC(C2CC2)N(Cc2cccc(OC(F)(F)F)c2)C=C1C(=O)OCCS(C)(=O)=O (stereo not given) | 0.0607 | -1.21 (inactive) | 0.154 (inactive) | 4.86 (inactive) | 0.0235 (inactive) | -0.358 | 0.0082 | 1.29 | 2.13 | 0.186 | -1.07 (inactive) | 0.0392 | 2.65 (inactive) | 0.404 (inactive) | -0.352 (inactive) | 0.675 (inactive) | -0.662 | 0.944 (inactive) | 0.19 (inactive) | -1.29
6 | CCCC=C(CCC)[C@@H](NC(=O)CCc1ccccc1)c1ccc(C(F)(F)F)cc1 | -0.0114 | -2.08 (inactive) | 0.715 (inactive) | -0.568 (inactive) | 0.318 (inactive) | 1.07 | 0.0374 | 0.983 | 0.801 | -0.37 | -1.56 (inactive) | 0.73 | 1.71 (inactive) | 0.542 (inactive) | 1.8 (inactive) | 1.01 (inactive) | 0.697 | -0.975 (inactive) | -1.6 (inactive) | 2.78
7 | COc1ccc([Si](C)(C)[C@H]2[C@H](CC(=O)N3Cc4ccccc4C[C@H]3CO)O[C@@]3(C(=O)N(Cc4ccc(N5C(=O)c6cccc7cccc5c67)cc4)c4ccccc43)[C@@H]2C)cc1 | -0.108 | -4.09 (inactive) | -0.67 (inactive) | 1.04 (inactive) | -1.35 (inactive) | 0.294 | 0.0102 | -0.0784 | 0.837 | 1.66 | 0.315 (inactive) | 0.0771 | 4.25 (inactive) | 1.36 (inactive) | 1.67 (inactive) | 1.09 (inactive) | 0.412 | -0.327 (inactive) | 0.252 (inactive) | -1.66
8 | CC=CC(O)C1C=CC2C(=O)NC(=O)C2N1Nc1ccccn1 (stereo not given) | -0.11 | 1.11 (inactive) | -0.587 (inactive) | -0.329 (inactive) | 0.701 (inactive) | 0.149 | -0.0645 | 0.599 | -0.164 | 0.77 | -0.576 (inactive) | -0.0061 | -0.335 (inactive) | -0.0554 (inactive) | 0.0091 (inactive) | 0.998 (inactive) | -0.966 | -1.39 (inactive) | -1.87 (inactive) | -1.74
9 | NC(=O)[C@H]1[C@@H]2C(=O)O[C@@H](c3ccccc3)[C@@H](c3ccccc3)N2[C@@H](c2ccc(O)cc2)[C@]12C(=O)Nc1ccccc12 | -0.355 | -0.0816 (inactive) | 0.191 (inactive) | -0.141 (inactive) | 0.272 (inactive) | -1.08 | -0.128 | -1.54 | -1.73 | -0.96 | -0.261 (inactive) | -0.18 | 3.33 (inactive) | 1.23 (inactive) | 0.217 (inactive) | 0.515 (inactive) | -0.471 | -0.741 (inactive) | -0.988 (inactive) | 0.572
